In the library only some 4.2% were active in any assay of this set; here they are far more common.
uPA surface inh: blocks generation of uPA at the cell surface; cell surface uPA generation assay, qHTS; Potency, µM (top dose mostly 38.3 µM), for the others: top-dose activity change, negative = inhibition, usual class: inhibitors; hit rate 0.31% among 330,000; active means well fitted inhibition curve with a large enough effect; inconclusive means small, poorly fitted or top-dose-only effect; inactive means no such curve, though single readings can be large or run the other way; tested in mouse RAW 264.7 cells; further: potency means the concentration at half of the fitted maximal effect; on the % scale 0 is the no-effect control and ±100 the full control effect; nearly all actives have a fitted effect of over 55% in size
TCR act: activates T cell receptor signaling; primary human leukocytes, anti-CD3, IL-2 HTRF, 48 h; Potency, µM (series often up to 9.22 µM), without a hit: at the top dose activation of IL-2 secretion, usual class: activators; 330,000 tested, under 10 active; AID 504894; further: % of control where 0% means no effect
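48 hr co-incubation of compounds, a-CD3 beads and primary human leukocytes; IL-2 quantified homogeneously by HTRF with anti-IL-2 K and d2 conjugates.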
Sfp PPTase inh: Sfp phosphopantetheinyl transferase inhibition; Q9F4F7; Biochemical Sfp PPTase activity, qHTS; Potency, µM, inactives show largest response in the series, negative = inhibition, usual class: inhibitors; hit rate 3.5% among 310,000; AID 1490;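 further: the enzyme is Sfp with the accession as filed and its product quenches rhodamine fluorescence; potency means the concentration at half of the fitted maximal effect; 0% = enzyme reaction without inhibitor and -100% = no enzyme wells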
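Reaction rates are the 30-min fluorescence difference (ex 525, em 598 nm) in wells containing 15 nM Sfp, 5 uM rhodamine-CoA and 12.5 uM BHQ-2-YbbR at pH 7.6 with 10 mM MgCl2.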
ClpP mod: qHTS Assay for Activators of ClpP | Potency, µM (highest dose often 57.5 µM), for inactives: at the highest dose activity change, negative = active | hit rate 1.9% among 340,000 | AID 651965, 2013 | purified B. subtilis ClpP, FRET peptide cleavage, 20 min | ATP-dependent Clp protease proteolytic subunit (Bacillus subtilis (strain 168)), P80244; active means well fitted falling curve with a large enough effect; inconclusive means small, poorly fitted or top-dose-only effect; inactive means no such curve, though single readings can be large or run the other way; further: potency means the concentration at half of the fitted maximal effect; the source files actives as falling curves though it sought activators and does not explain the sign; nearly all actives have a fitted effect of over 65% in size
Target sequence (P80244 whole entry, looked up): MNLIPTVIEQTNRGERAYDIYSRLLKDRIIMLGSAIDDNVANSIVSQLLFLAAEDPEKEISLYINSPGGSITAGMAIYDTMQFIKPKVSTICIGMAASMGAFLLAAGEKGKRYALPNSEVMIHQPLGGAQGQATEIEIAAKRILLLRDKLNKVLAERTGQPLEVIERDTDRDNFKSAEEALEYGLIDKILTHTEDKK
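Purified B. subtilis ClpP, 10 microg/mL final in Tris/HCl pH8 with KCl, BSA, glycerol and Tween-20, cleaved an Abz/nitrotyrosine-quenched decapeptide. Fluorescence (ex 320, em 430) was read at 0 and 20 min at room temperature. Delta was normalized to 5.8 microM ADEP and DMSO/no-enzyme controls.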
Active calls of the source: *; ? = inconclusive; nt = not tested or not shown; ! = not active in a repeat; [ ] = remark or other dose. Unless noted, the call rests on the fitted dose curve; in most records, active means well fitted curve in the direction sought with a large enough effect; inconclusive means small, poorly fitted or top-dose-only effect, or another doubt; inactive means no such curve, though single readings can be large; an effect the other way counts as inactive or inconclusive.

SMILES	uPA surface inh	TCR act	Sfp PPTase inh	ClpP mod
O=C(CC1N=C2c3ccccc3N=C(SCC(=O)Nc3cccc(C(F)(F)F)c3)N2C1=O)NCc1cccs1 (stereo not drawn)	nt	nt	nt	-18.6%
O=c1cc(CSc2ccc(Cl)cc2)[nH]c2[nH]n(-c3ccccc3)c(=O)c12	1.5%	-2.7%	2.8%	nt
O=C(Nc1ccc(OCC(=O)N2CCC(Cc3ccccc3)CC2)cc1)c1ccco1	-7.2%	-0.1%	89.1µM*	1.0%
COc1cc(OC)c2c(-c3ccccc3)cc(=O)oc2c1C(CCN1CCCCC1)c1ccc2c(c1)OCO2 (stereo not drawn)	?	-5.2%	12.6µM*!	-2.1%
CC(C)OC(=O)N(C)C[C@@H]1OCc2cnnn2CCCC(=O)N([C@@H](C)CO)C[C@H]1C	nt	nt	nt	-0.2%
Cc1ccc2nc3c(cc2c1)CN(Cc1ccco1)C(=NCC1CCCO1)S3 (stereo not drawn)	-1.9%	-6.2%	?	-3.6%
Cc1ccc(C)c(Cn2c3ccccc3c3cnn(CC(=O)NC(C)c4ccccc4)c(=O)c32)c1 (stereo not drawn)	nt	nt	nt	-10.7%
C/C(CC(=O)Nc1ccc(F)cc1F)=N\NC(=O)C(=O)N1CCCCC1	nt	nt	9.6%	nt
NC(=S)N/N=C/c1ccc(-c2ccc([N+](=O)[O-])cc2)o1	-7.5%	-2.5%	3.55µM*	1.0%
CCCC(C)c1nnc(NC(=O)C2CC(=O)N(CCc3ccc(F)cc3)C2)s1 (stereo not drawn)	-0.3%	5.6%	28.2µM*	nt
CCOc1cc(-c2ccc(OC(=O)c3ccc(Cl)cc3)c(OC)c2)cc(=O)c2c(C)oc(C)c12	nt	nt	nt	-1.9%
c1cncc(CSc2nnc(-c3cccnc3)n2Cc2ccco2)c1	nt	nt	15.6%	nt
CCCCOc1cccc(C2C(C(=O)c3ccc(C)o3)=C(O)C(=O)N2c2nnc(C)s2)c1 (stereo not drawn)	-3.7%	0.1%	50.1µM*	-7.2%
S=c1[nH]nc(-c2ccco2)n1/N=C/c1ccccn1	nt	nt	79.4µM*	nt
O=S(=O)(c1ccc(C2=CSC3=NCCN23)cc1)N1CCOCC1	3.1%	4.3%	56.2µM*	-1.1%
COC(=O)c1cc(COc2ccc3oc(C)c(C(=O)OC(C)C)c3c2)c(C)o1	-10.0%	-3.2%	?	2.51µM*
CN1CCN(/C=N/c2sc3c(c2C#N)CCCCC3)CC1	-9.3%	9.0%	-1.5%	1.7%
CCC(Cc1ccccc1)NC(=O)/C=C/c1ccco1 (stereo not drawn)	-3.3%	nt	56.2µM*	-0.1%
COc1cc(C=NNC(=O)c2ccccc2-n2cccc2)ccc1O	-7.8%	5.2%	nt	20µM*
Cn1c(=O)c2c(-c3ccccc3Cl)n(Cc3ccc(Cl)cc3)cc2n(C)c1=O	nt	nt	nt	25.1µM*
CCOc1ccc(CNCc2c(C(=O)O)c(C)n(Cc3ccc(C)cc3)c2C)cc1	nt	nt	nt	0.3%
CCOc1ccc(NC(=S)NC(=O)/C=C/c2ccc(OC)c(OC)c2)c([N+](=O)[O-])c1	-3.0%	-3.5%	50.1µM*	7.5%
COc1ccc(Cn2cccc(NC(=O)Nc3cccc(C#N)c3)c2=O)cc1	0.3%	3.5%	14.1%	?
O=C(Cn1c(-c2cccs2)cc2cc(F)ccc21)N1CCN(c2cccc(Cl)c2)CC1	nt	nt	nt	28.2µM*
COc1cc(OC)c2c(-c3ccccc3)cc(=O)oc2c1C(CCN1CCCCC1)c1ccc(N(C)C)cc1 (stereo not drawn)	10µM*	-4.1%	?	0.2%
SMILES	uPA surface inh	TCR act	Sfp PPTase inh	ClpP mod
CC1CCC/C(=C\Nc2ccc(C(=O)O)cc2)C1=O (stereo not drawn)	1.0%	nt	-5.5%	nt
COc1ccccc1-c1sc2ccccc2c1-c1ccc(O)cc1	1.8%	-6.2%	nt	20µM*
CCNC(=S)N1CCNC(=O)C1CC(=O)OC (stereo not drawn)	-6.4%	-5.4%[46.1 µM]	79.4µM*	nt
O=C(Nc1ccccn1)c1ccc([N+](=O)[O-])o1	7.08µM*	-0.4%	25.7%	17.0%
O=C1N2CCCc3cccc(c32)C12Nc1ccccc1S2 (stereo not drawn)	-1.9%	-12.3%	50.1µM*	-1.9%
COc1cc(C2C(C(=O)OC(C)C)=C(C)Nc3[nH]c(=O)[nH]c(=O)c32)ccc1O (stereo not drawn)	9.7%	1.3%	7.1%	-0.9%
COc1cc2c(cc1OC)C(=O)C(Br)CC2 (stereo not drawn)	nt	nt	nt	-16.8%
COc1ccc(CN2C(=O)/C(=C/c3ccc(-c4ccc(Cl)c(C(=O)O)c4)o3)SC2=S)cc1	nt	nt	50.1µM*	nt
CC(=O)Nc1ccccc1O	-4.5%	1.6%	12.7%	-0.7%
Cc1c(Cl)cccc1NC(=O)N1CCC(CN2CCOCC2)CC1	nt	nt	nt	2.4%
O=C(CSc1nnc(-c2cc(-c3cccs3)nc3ccccc23)o1)NC1CCCCC1	-7.1%	8.0%	?	?
O=C(O)C(O)C(O)C(O)C(O)C(=O)O (stereo not drawn)	nt	nt	-0.1%	nt
CCc1cc(-c2n[nH]c(=S)n2N)n(C)n1	-0.3%	3.5%	39.8µM*	-0.5%
Cn1c2ccccc2c2cc(/C=N/NC(=O)c3cc(O)cc(O)c3)ccc21	-1.0%	-8.0%	-5.4%	3.7%
CN(C)CCNc1nccc(N2CCN(C)CC2)n1	nt	nt	nt	-19.0%
Cc1cc(NCCCN2CCOCC2)n2ncc(-c3ccc(Cl)cc3)c2n1	6.3%	0.1%	-14.8%	25.1µM*

Source: PubChem (National Center for Advancing Translational Sciences (NCATS))
